Activity calls are given as the source filed them.
Tests used:
[1] = system: Wnt5a (protein binding on small-molecule microarray); assay: small molecules binding Wnt5a protein – biophysical, small-molecule microarray, 635/667 nm fluorescence, primary screen (AID 1142); conditions: 635 nm fluorescence, higher = more signal;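 further: fluorescence read at 667 nm with signal to noise per printed feature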
[2] = ATP-based viability of Huh7 replicon cells – cell-based, CellTiter-Glo luminescence, basal, 48 h, cytotoxicity control for HCV replication inhibitor project, primary screen (AID 1143); conditions: higher = more signal, called active from +8 up or from −8 down;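 further: Huh7 hepatoma cells carrying a hepatitis C replication reporter with no stimulus; test concentration not given here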
[3] = basal CRE-LacZ reporter activity in PC12 – cell-based, unstimulated, primary screen (AID 1145); conditions: no forskolin, luminescence, 4.5 h, higher = more signal, called active from +8 up or from −8 down
[4] = forskolin-driven CRE-LacZ activity in PC12 – cell-based, CRE-LacZ reporter, forskolin-stimulated, primary screen (AID 1146); conditions: luminescence, 4.5 h, higher = more signal, called active from +8 up or from −8 down;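 further: PC12 cells with 6xCRE LacZ reporter stimulated by forskolin 10 µM; beta-galactosidase reporter signal reflecting CREB driven transcription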
[5] = biological target: Streptavidin (Streptomyces avidinii) (UniProt P22629); assay: compounds binding control protein streptavidin – biophysical, small-molecule microarray, 635/667 nm fluorescence, artefact control for SMM compound annotation, primary screen (AID 1147); conditions: higher = more signal;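 further: signal reflects streptavidin binding to arrayed compounds as a control protein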
[6] = probe aInhba binding on compound microarray – biochemical, small-molecule microarray, 635/667 nm fluorescence, primary screen (AID 1148); conditions: higher = more signal;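 further: score merges 667nm spot fluorescence with signal-to-noise for antibody binding to printed compounds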
Torsin-1A (Homo sapiens) [7] = biological target: Torsin-1A (Homo sapiens) (UniProt O14656); assay: TOR1A wild-type binding on microarray – cell lysate, small-molecule microarray, lysate, 635/667 nm, primary screen (AID 1149); conditions: COS7 hTOR1A-WT lysate, 635 nm fluorescence, higher = more signal
Torsin-1A (Homo sapiens) [8] = biological target: Torsin-1A (Homo sapiens) (UniProt O14656); assay: torsin A mutant lysate binding on microarrays – cell lysate, small-molecule microarray, COS7 lysate, 635/667 nm fluorescence, primary screen (AID 1150); conditions: COS7 hTOR1A mutant lysate, 635 nm fluorescence, higher = more signal;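 further: score pools 667 nm emission and signal to noise measuring lysate protein binding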
[9] = system: Sonic hedgehog protein (Shh); assay: Sonic hedgehog microarray binding compounds – biochemical, small-molecule microarray, 635/667 nm fluorescence, primary screen (AID 1151); conditions: 635 nm fluorescence, higher = more signal;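 further: Shh protein binding to compounds spotted on small-molecule microarray slides; score combines spot fluorescence intensity with signal-to-noise across triplicate slides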
[10] = optical density shifts of acrAB sulA E. coli – strain DRC41, OD650, 48 h, E. coli filamentation inducer project, primary screen (AID 1152); conditions: higher = more signal, called active from +8 up or from −8 down;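 further: E. coli MC1000 strain DRC41 lacking acrAB efflux pump and sulA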
[11] = probe aLefty1 binding on compound microarray – biochemical, small-molecule microarray, 635/667 nm fluorescence, primary screen (AID 1153); conditions: higher = more signal;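 further: score merges spot fluorescence with signal-to-noise ratio from the scanned slide images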
[12] = plasmodial surface anion channel blockers, osmotic lysis – cell-based, P. falciparum Indochina, OD700, 1 h, primary screen (AID 1154); conditions: P. falciparum Indochina infected RBC osmotic lysis, higher = more signal, called active from +8 up or from −8 down
[13] = plasmodial surface anion channel blockers, osmotic lysis – cell-based, P. falciparum Indochina, OD700, 2 h, primary screen (AID 1155);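 further: lysis reports solute entry through the parasite surface anion channel PSAC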; conditions: P. falciparum Indochina infected erythrocytes, higher = more signal, called active from +8 up or from −8 down
[14] = changes in parasitized red cell lysis, either direction – P. falciparum Indochina, OD700, 3 h, PSAC antagonist project, primary screen (AID 1156); conditions: P. falciparum-infected erythrocytes, osmotic lysis, higher = more signal, called active from +8 up or from −8 down
[15] = plasmodial surface anion channel blockers, osmotic lysis – cell-based, P. falciparum Indochina, OD700, 18 h, primary screen (AID 1157); conditions: P. falciparum Indochina infected erythrocytes, osmotic lysis OD700, 18 h; higher = more signal, called active from +8 up or from −8 down
[16] = S6 kinase pathway phospho-S6 level changes – cell-based, A549, cytoblot, luminescence, serum-stimulated, primary screen (AID 1158); conditions: 5 h, higher = more signal;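 further: serum-stimulated A549 lung adenocarcinoma cells; signal is phosphorylated S6 detected by cytoblot immunostaining with HRP secondary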
[17] = biological target: NADPH oxidase 2 (Homo sapiens) (UniProt P04839); assay: compounds shifting NOX2 Amplex Red fluorescence – cell-based, HEK293-NOX2, PMA-stimulated, NOX inhibitor project, primary screen (AID 1159); conditions: 45 min, higher = more signal, called active from +8 up or from −8 down; further: test concentration not given here
[18] = biological target: NADPH oxidase 4 (Homo sapiens) (UniProt Q9NPH5); assay: compounds shifting NOX4 Amplex Red fluorescence – cell-based, HEK293-NOX4, tetracycline-induced, NOX inhibitor project, primary screen (AID 1160); conditions: HEK293-NOX4, Amplex Red H2O2 fluorescence, 45 min; higher = more signal, called active from +8 up or from −8 down
[19] = biological target: NADPH oxidase 5 (Homo sapiens) (UniProt Q96PH1); assay: compounds shifting NOX5 Amplex Red fluorescence – cell-based, HEK293-NOX5, NOX inhibitor project, primary screen (AID 1161); conditions: HEK293-NOX5, ionomycin, 45 min, higher = more signal
[20] = compound effects on lung adenocarcinoma cell viability – A549, calcein-AM fluorescence, 48 h, basal, profiling panel (AID 1162); conditions: higher = more signal; further: test concentration not given here

Chain of NADPH oxidase 2 (Homo sapiens) (P04839 whole entry, looked up): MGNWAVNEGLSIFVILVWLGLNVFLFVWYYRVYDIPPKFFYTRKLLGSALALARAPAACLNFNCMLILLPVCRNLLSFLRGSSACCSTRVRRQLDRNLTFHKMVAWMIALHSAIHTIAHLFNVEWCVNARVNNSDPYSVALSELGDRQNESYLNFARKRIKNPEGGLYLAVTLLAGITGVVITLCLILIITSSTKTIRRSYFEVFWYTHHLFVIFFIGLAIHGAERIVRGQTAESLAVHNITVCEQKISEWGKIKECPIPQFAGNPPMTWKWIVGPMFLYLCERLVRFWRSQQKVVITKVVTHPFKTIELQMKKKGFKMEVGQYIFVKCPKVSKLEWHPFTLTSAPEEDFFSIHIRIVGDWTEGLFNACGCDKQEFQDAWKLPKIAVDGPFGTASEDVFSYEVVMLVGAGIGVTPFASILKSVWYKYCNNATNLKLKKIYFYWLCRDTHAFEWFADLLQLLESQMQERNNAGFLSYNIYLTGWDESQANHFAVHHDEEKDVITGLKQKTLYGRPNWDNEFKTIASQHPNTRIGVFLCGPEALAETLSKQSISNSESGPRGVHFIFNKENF
Chain of Streptavidin (Streptomyces avidinii) (P22629 whole entry, looked up): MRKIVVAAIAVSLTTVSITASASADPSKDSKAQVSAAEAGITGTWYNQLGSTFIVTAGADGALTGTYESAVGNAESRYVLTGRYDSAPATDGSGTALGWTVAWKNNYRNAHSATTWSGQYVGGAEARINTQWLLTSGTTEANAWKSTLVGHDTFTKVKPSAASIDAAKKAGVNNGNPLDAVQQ
Chain of NADPH oxidase 4 (Homo sapiens) (Q9NPH5 whole entry, looked up): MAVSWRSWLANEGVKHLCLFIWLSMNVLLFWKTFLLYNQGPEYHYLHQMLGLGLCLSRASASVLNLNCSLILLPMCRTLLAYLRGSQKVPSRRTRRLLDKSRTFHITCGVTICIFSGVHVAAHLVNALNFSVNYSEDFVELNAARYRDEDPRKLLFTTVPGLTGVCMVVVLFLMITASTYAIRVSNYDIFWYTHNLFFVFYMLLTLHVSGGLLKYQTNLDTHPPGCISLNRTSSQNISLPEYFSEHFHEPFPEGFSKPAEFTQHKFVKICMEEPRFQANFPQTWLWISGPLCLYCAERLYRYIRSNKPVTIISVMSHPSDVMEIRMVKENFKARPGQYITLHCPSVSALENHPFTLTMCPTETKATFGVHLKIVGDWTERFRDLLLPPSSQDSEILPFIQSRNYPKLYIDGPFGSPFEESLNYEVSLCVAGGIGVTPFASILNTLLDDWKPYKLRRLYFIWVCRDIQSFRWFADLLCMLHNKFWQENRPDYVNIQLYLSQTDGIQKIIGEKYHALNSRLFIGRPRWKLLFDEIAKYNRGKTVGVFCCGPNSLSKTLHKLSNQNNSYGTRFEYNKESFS
Chain of Torsin-1A (Homo sapiens) (O14656 whole entry, looked up): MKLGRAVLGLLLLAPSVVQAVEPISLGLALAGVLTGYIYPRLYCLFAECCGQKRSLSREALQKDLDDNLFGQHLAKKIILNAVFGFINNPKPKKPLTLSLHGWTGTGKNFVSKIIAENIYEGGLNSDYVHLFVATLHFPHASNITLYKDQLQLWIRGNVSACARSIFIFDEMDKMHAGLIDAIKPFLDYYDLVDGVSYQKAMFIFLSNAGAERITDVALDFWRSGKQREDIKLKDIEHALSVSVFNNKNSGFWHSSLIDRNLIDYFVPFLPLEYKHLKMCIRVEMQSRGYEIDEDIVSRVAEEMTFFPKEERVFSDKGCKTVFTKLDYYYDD
Chain of NADPH oxidase 5 (Homo sapiens) (Q96PH1 whole entry, looked up): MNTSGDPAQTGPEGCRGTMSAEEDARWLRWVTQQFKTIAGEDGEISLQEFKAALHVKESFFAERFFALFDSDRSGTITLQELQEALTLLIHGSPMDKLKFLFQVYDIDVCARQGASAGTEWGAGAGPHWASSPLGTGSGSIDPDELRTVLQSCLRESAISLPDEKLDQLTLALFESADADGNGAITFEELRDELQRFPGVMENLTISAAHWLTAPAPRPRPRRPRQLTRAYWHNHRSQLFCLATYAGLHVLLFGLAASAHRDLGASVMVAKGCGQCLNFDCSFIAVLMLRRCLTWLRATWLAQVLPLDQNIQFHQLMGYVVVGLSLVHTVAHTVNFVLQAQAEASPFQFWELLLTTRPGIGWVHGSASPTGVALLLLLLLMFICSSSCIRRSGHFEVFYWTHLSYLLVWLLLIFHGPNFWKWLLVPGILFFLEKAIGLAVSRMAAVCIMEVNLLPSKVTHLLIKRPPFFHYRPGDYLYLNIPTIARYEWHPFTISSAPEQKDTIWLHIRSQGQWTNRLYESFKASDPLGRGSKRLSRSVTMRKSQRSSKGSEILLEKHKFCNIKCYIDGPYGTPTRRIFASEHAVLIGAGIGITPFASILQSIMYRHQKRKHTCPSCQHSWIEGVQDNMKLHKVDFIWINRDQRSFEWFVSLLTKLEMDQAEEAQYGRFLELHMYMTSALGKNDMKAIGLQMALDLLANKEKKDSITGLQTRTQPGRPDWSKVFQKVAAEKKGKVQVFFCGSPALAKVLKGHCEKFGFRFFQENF

Compound	composite z-score [1]	z-score [2]	z-score [3]	z-score [4]	composite z-score [5]	composite z-score [6]	composite z-score (Torsin-1A (Homo sapiens) [7])	composite z-score (Torsin-1A (Homo sapiens) [8])	composite z-score [9]	z-score [10]	composite z-score [11]	z-score [12]	z-score [13]	z-score [14]	z-score [15]	z-score [16]	z-score [17]	z-score [18]	z-score [19]	z-score [20]
C=CCC(OC(C)=O)[C@@H]1[C@@H](N(Cc2cc3ccccc3o2)C(=O)c2ccc(-c3ccccc3)cc2)c2cc(OCCCO)ccc2N1C(=O)c1ccc(-c2ccccc2)cc1 (stereo not given in full)	0.0258	0.267 (inactive)	0.6 (inactive)	-0.625 (inactive)	-0.0123	0.0497	-0.347	0.244	0.224	2.06 (inactive)	0.0038	-0.0828 (inactive)	0.179 (inactive)	-0.0582 (inactive)	-0.0337 (inactive)	0.436	0.989 (inactive)	-1.13 (inactive)	0.786	0.0525
C=CCN1C(=O)[C@@]2(O[C@@H](CCO)[C@H]([Si](C)(C)c3ccc(OC)cc3)[C@H]2C)c2cc(N3C(=O)c4cccc5cccc3c45)ccc21	-0.1	-7.95 (inactive)	22.3 (active)	-4.22 (inactive)	0.168	0.017	0.408	0.579	0.567	1.29 (inactive)	0.0313	24.5 (active)	9.43 (active)	0.0469 (inactive)	2.56 (inactive)	0.0438	-0.167 (inactive)	0.606 (inactive)	1.25	-3.04
CO[C@H]1O[C@H](CO)[C@@H](OC(=O)Nc2ccccc2)[C@H](OC(=O)Nc2ccccc2-c2ccccc2)[C@H]1OC(=O)Nc1ccccc1-c1ccccc1	0.289	-5.87 (inactive)	1.56 (inactive)	0.028 (inactive)	0.787	-0.0506	0.56	0.679	0.877	0.663 (inactive)	0.302	3.27 (inactive)	-0.843 (inactive)	-1.21 (inactive)	-1.81 (inactive)	0.668	-6.45 (inactive)	-0.665 (inactive)	-1.43	-4.11
CO[C@H]1O[C@H](CO)[C@@H](OC(=O)Nc2ccccc2)[C@H](OC(=O)Nc2ccccc2-c2ccccc2)[C@@H]1OC(=O)Nc1ccccc1-c1ccccc1	0.36	-5.22 (inactive)	0.204 (inactive)	-0.446 (inactive)	1.44	0.329	1.17	0.806	2.03	1.33 (inactive)	1.29	2.57 (inactive)	0.116 (inactive)	-0.358 (inactive)	-2.03 (inactive)	1.01	2.2 (inactive)	0.697 (inactive)	0.306	-1.01
C[C@@H](OCc1ccccc1)C1NC(=O)[C@@]23C(=O)N[C@@H](Cc4ccccc4)C2[C@H](C)[C@@]2(C)O[C@H]2C3/C=C/C/C=C\CNC(=O)[C@@H]2CCCN2C1=O (stereo not given in full)	-0.13	-0.866 (inactive)	2.13 (inactive)	-1.55 (inactive)	-0.9	-0.192	-0.0343	1.12	0.558	2.21 (inactive)	-0.239	1.49 (inactive)	0.0899 (inactive)	0.933 (inactive)	0.231 (inactive)	0.663	-0.0597 (inactive)	0.397 (inactive)	-0.915	0.791
CC(C)C[C@@H]1NC(=O)[C@H]2C[C@@H](C(=O)NCCCC[N+](C)(C)C)[C@@H](c3cccc(OCCO)c3)N2C1=O	0.223	-1.01 (inactive)	-0.26 (inactive)	-1.21 (inactive)	-0.429	-0.1	2.05	0.629	2.03	0.512 (inactive)	-0.243	2.25 (inactive)	-1.73 (inactive)	-2.51 (inactive)	-2.05 (inactive)	0.251	-1.8 (inactive)	-0.815 (inactive)	-1.49	1.01
COc1ccc([Si](C)(C)[C@@H]2[C@@H](CCn3cc([C@H](O)c4ccccc4)nn3)O[C@]3(C(=O)N(C)c4c(Br)cc(C)cc43)[C@H]2C)cc1	0.17	-6.27 (inactive)	8.24 (active)	-1.37 (inactive)	-0.541	0.0659	0.722	-0.0682	0.658	3.5 (inactive)	-0.279	26.4 (active)	15.1 (active)	0.547 (inactive)	0.083 (inactive)	2.34	1.04 (inactive)	0.593 (inactive)	0.231	-1.72
[N-]=[N+]=NCc1ccccc1C[C@]1(C(=O)NCc2ccccc2)N=C(c2ccc(OCCCO)cc2)O[C@H]1c1ccccc1	0.46	-4.02 (inactive)	1.11 (inactive)	-1.14 (inactive)	0.532	0.216	-0.265	0.765	-0.948	1.78 (inactive)	0.832	10.9 (active)	1.53 (inactive)	3.76 (inactive)	-0.605 (inactive)	1.09	-0.425 (inactive)	1.24 (inactive)	0.0397	-2.79

Reference: PubChem BioAssay
